Assay results reported in PMC7826789 (International Journal of Molecular Sciences, 2021).

Assays:
Conditions in all cases: Compound Concentration (nM):1000
MYLK4 = tested on: MYLK4
MYLK = tested on: MYLK
MYO3A = tested on: MYO3A
MYO3B = tested on: MYO3B
NDR1 = tested on: T1, NDR1
T1 construct: gene STK38

NDR2 = tested on: T2, NDR2
T2 construct: gene STK38L

NEK10 = tested on: NEK10
NEK11 = tested on: NEK11
NEK1 = tested on: NEK1
NEK2 = tested on: NEK2
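Also: KINOMEscan scanMAX binding as percent activity remaining versus control; lower means stronger binding.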

| Compound | Percent Control (MYLK4) [%] | Percent Control (MYLK) [%] | Percent Control (MYO3A) [%] | Percent Control (MYO3B) [%] | Percent Control (NDR1) [%] | Percent Control (NDR2) [%] | Percent Control (NEK10) [%] | Percent Control (NEK11) [%] | Percent Control (NEK1) [%] | Percent Control (NEK2) [%] |
| --- | --- | --- | --- | --- | --- | --- | --- | --- | --- | --- |
| COc1cccc(-c2c[nH]c3c(N/N=C/c4ccncc4)ncnc23)c1 [GW814408X] | 100 | 100 | 100 | 100 | 93 | 98 | 92 | 100 | 95 | 100 |
| COc1cc(N2CCN(C(C)C)CC2)ccc1Nc1nc(Nc2ccc(F)cc2C(=O)NC[C@@H](O)CO)c2cc[nH]c2n1 [GSK1392956A] | 82 | 0.3 | 88 | 100 | 99 | 91 | 34 | 100 | 82 | 99 |
| Cl.O=S1CCN(Cc2ccc(-c3ccc4ncnc(Nc5ccc(OCc6ccccc6)c(F)c5)c4c3)o2)CC1 [GW576924A] | 100 | 100 | 100 | 100 | 99 | 100 | 100 | 100 | 93 | 100 |
| CC(C)COC(=O)c1ccc2c(c1)/C(=C/Nc1ccc(S(N)(=O)=O)cc1)C(=O)N2 [GW416981X] | 100 | 100 | 100 | 100 | 66 | 100 | 100 | 100 | 94 | 100 |
| CCS(=O)(=O)c1ccc(OC)c(Nc2ncc(-c3cccc(F)c3)o2)c1 [GW621970X] | 100 | 100 | 100 | 100 | 100 | 100 | 100 | 93 | 84 | 100 |
| NS(=O)(=O)c1ccc(Nc2ncc(-c3ccccc3)o2)cc1 [GW572399X] | 81 | 100 | 100 | 100 | 83 | 100 | 100 | 100 | 84 | 100 |
| COc1cc(C=NNc2ncnc3c2cnn3-c2ccccc2)ccc1O [GW513184X] | 100 | 100 | 100 | 95 | 100 | 100 | 100 | 100 | 100 | 100 |
| Nc1ncnc2occ(-c3ccc(NC(=O)Nc4cc(C(F)(F)F)ccc4F)cc3)c12 [GW770249X] | 100 | 100 | 9.7 | 15 | 94 | 100 | 100 | 100 | 89 | 77 |
| COc1ccc2cc(-c3c(-c4ccncc4)nc(-c4ccc(S(C)(=O)=O)cc4C)n3C)ccc2c1 [SB-633825] | 93 | 82 | 53 | 18 | 77 | 63 | 69 | 90 | 100 | 93 |
| COc1ccccc1-c1cc(/C=C2\C(=O)Nc3ncc(Br)cc32)cc(Br)c1O [GW442130X] | 100 | 100 | 75 | 100 | 97 | 74 | 100 | 100 | 95 | 100 |
| CCn1c(-c2nonc2N)nc2c(C#CC(C)(C)O)nc(OCCNC)cc21.Cl [GSK949675] | 100 | 88 | 100 | 98 | 87 | 81 | 100 | 100 | 100 | 100 |
| NS(=O)(=O)c1ccc(N/N=C2\C(=O)Nc3ccc(C(=O)NCc4ccncc4)cc32)cc1 [GW300657X] | 83 | 45 | 68 | 100 | 76 | 82 | 48 | 40 | 80 | 79 |
| COC(=O)Nc1nc2ccc(Oc3ccc(NC(=O)Nc4cc(C(F)(F)F)ccc4F)cc3)cc2s1.Cl [GW693917A] | 93 | 100 | 93 | 100 | 86 | 94 | 90 | 100 | 94 | 82 |
| Cc1cc(O)cc(C)c1/C=C/c1cncc(C(N)=O)c1 [GW435821X] | 100 | 97 | 100 | 100 | 99 | 100 | 100 | 100 | 100 | 100 |
| COc1ccc2[nH]c3c4[nH]c5ccc(OC)cc5c4c4c(c3c2c1)C(=O)NC4=O [GW296115X] | 49 | 6.9 | 81 | 100 | 57 | 72 | 93 | 100 | 100 | 78 |
| NS(=O)(=O)c1ccc(N/N=C2\C(=O)Nc3ccc(C(=O)NCCc4c[nH]cn4)cc32)cc1 [GW300660X] | 87 | 79 | 100 | 100 | 77 | 100 | 100 | 100 | 100 | 100 |
| COc1cc2ncn(-c3cc(O[C@H](C)c4ccccc4Cl)c(C(N)=O)s3)c2cc1OC [GSK237701A] | 45 | 94 | 100 | 100 | 84 | 100 | 95 | 78 | 51 | 3.7 |
| CN(C)CCNC(=O)Nc1ccc(N(C)c2ccnc(Nc3ccc(CS(C)(=O)=O)cc3)n2)cc1.Cl [GW830900A] | 100 | 100 | 99 | 92 | 86 | 100 | 87 | 100 | 92 | 90 |
| O=C(Nc1n[nH]c2nc(-c3ccc(O)cc3)c(Br)cc12)C1CC1 [SB-725317] | 100 | 56 | 48 | 100 | 100 | 100 | 100 | 100 | 99 | 100 |
| C[C@@H](Oc1cc(-n2cnc3ccc(OC4CCN(C)CC4)cc32)sc1C(N)=O)c1ccccc1Cl [GSK579289A] | 62 | 81 | 74 | 87 | 98 | 88 | 92 | 100 | 60 | 9.5 |

| Compound | Percent Control (MYLK4) [%] | Percent Control (MYLK) [%] | Percent Control (MYO3A) [%] | Percent Control (MYO3B) [%] | Percent Control (NDR1) [%] | Percent Control (NDR2) [%] | Percent Control (NEK10) [%] | Percent Control (NEK11) [%] | Percent Control (NEK1) [%] | Percent Control (NEK2) [%] |
| --- | --- | --- | --- | --- | --- | --- | --- | --- | --- | --- |
| Cl.O=C(Nc1ccc(Oc2ccc3[nH]c(NC(=O)c4ccco4)nc3c2)cc1)Nc1cc(C(F)(F)F)ccc1F [GW683134A] | 100 | 100 | 100 | 100 | 100 | 76 | 100 | 100 | 80 | 100 |
| CC1=C(C(=O)Nc2ccc3[nH]ncc3c2)C(c2ccc3ccccc3c2)CC(=O)N1 (stereo not shown) [GSK270822A] | 78 | 93 | 90 | 100 | 28 | 61 | 65 | 81 | 87 | 85 |
| COc1ccc2c(-c3ccnc(Nc4cccc(OC(F)(F)F)c4)n3)cnn2n1 [GW810372X] | 60 | 100 | 100 | 100 | 100 | 96 | 100 | 100 | 85 | 100 |
| COc1cccc(-n2ncc3c(N/N=C/c4ccncc4)ncnc32)c1 [GW784752X] | 100 | 89 | 100 | 100 | 96 | 100 | 84 | 100 | 84 | 100 |
| COc1cc(/C=N/Nc2ncnc3[nH]ncc23)ccc1O [GW578748X] | 38 | 68 | 100 | 100 | 73 | 100 | 100 | 28 | 70 | 100 |
| NS(=O)(=O)c1ccc(N/N=C2\C(=O)Nc3ccc(-c4cnco4)cc32)cc1 [GW276655] | 49 | 50 | 77 | 100 | 67 | 68 | 89 | 93 | 71 | 100 |
| COc1cc2ncnc(Nc3ccc4c(cnn4Cc4ccccc4)c3)c2cc1OC.Cl [GW282449A] | 100 | 100 | 100 | 100 | 100 | 100 | 100 | 100 | 95 | 100 |
| COc1cc(C)c(N(C)C(=O)CN(C)C)cc1Nc1nc(Nc2cccc(F)c2C(N)=O)c2cc[nH]c2n1 [GSK2219385] | 100 | 10 | 96 | 100 | 100 | 85 | 52 | 100 | 100 | 72 |
| COc1ccc(COc2ccc(Cc3cnc(N)nc3N)cc2OC)cc1 [GW632580X] | 100 | 100 | 92 | 100 | 93 | 86 | 95 | 100 | 100 | 84 |
| O=C1Nc2ccc(C(=O)c3ccco3)cc2C1=Cc1cc(Cl)c(O)c(Cl)c1 [GW406108X] | 69 | 51 | 34 | 100 | 95 | 88 | 3.3 | 100 | 78 | 83 |
| CN(C)c1cc2c(Nc3ccc4c(cnn4Cc4ccccc4)c3)ncnc2cn1 [GW282974X] | 86 | 100 | 92 | 99 | 100 | 84 | 89 | 100 | 79 | 66 |
| Cl.c1ccc(Cc2nc3ccc(Nc4ncnc5ccccc45)cc3[nH]2)cc1 [GR269666A] | 100 | 100 | 100 | 100 | 100 | 100 | 100 | 100 | 99 | 100 |
| NS(=O)(=O)c1ccc(N/N=C2\C(=O)Nc3ccc(Cl)cc32)cc1 [GW280670X] | 100 | 80 | 100 | 100 | 91 | 100 | 100 | 100 | 100 | 100 |
| CN1CCN(C(=O)c2ccc(NC(=O)Nc3ccc(N(C)c4ccnc(Nc5ccc(CS(C)(=O)=O)cc5)n4)cc3)cc2)CC1.Cl [GW830263A] | 98 | 100 | 7 | 23 | 54 | 100 | 94 | 100 | 63 | 89 |
| C/C(Nc1ccc(S(N)(=O)=O)cc1)=C1/C(=O)Nc2ccccc21 [GW335962X] | 100 | 70 | 66 | 100 | 65 | 87 | 100 | 100 | 75 | 100 |
| Cl.O=C(O[C@H]1CN[C@H](C#Cc2cc3ncnc(Nc4ccc5c(cnn5Cc5ccccc5)c4)c3s2)C1)N1CCOCC1 [GSK200398A] | 91 | 100 | 100 | 100 | 100 | 100 | 96 | 100 | 68 | 72 |
| CC1=C(C(=O)Nc2ccc3[nH]ncc3c2)C(c2ccc(Cl)c(Cl)c2)CC(=O)N1 (stereo not shown) [GSK299115A] | 91 | 100 | 88 | 90 | 21 | 67 | 72 | 86 | 84 | 97 |
| CCc1ccc(Oc2nccc(-c3c(-c4ccc(F)cc4)ncn3C3CCNCC3)n2)cc1 [SB-242719] | 98 | 100 | 87 | 100 | 92 | 96 | 99 | 100 | 100 | 96 |
| Cl.O=C(Nc1ccc(Oc2ccc3[nH]c(NC(=O)c4ccccc4)nc3c2)cc1)Nc1cc(C(F)(F)F)ccc1F [GW709042A] | 100 | 99 | 100 | 100 | 100 | 100 | 100 | 100 | 89 | 100 |
| CCS(=O)(=O)c1ccc(OC)c(Nc2ncc(-c3cccc(OC)c3)o2)c1 [GW580509X] | 100 | 94 | 97 | 100 | 100 | 100 | 100 | 100 | 98 | 100 |
